# Compound activity as filed in PubChem.
# This is a sample that favours compounds with a hit; in the whole collection about 9.4% have one here.
# ELG1 repair inh – ELG1-dependent DNA repair inhibition; 2.3% of 330,000 active; AID 504467; Potency, µM (titrated, usually from 46.1 µM), inactives show at the highest dose activity change, negative = inhibition, hits mostly inhibitors; HEK293T ELG1-luciferase reporter, luminescence, 16 h; DNA damage induced by 5-fluorouridine; also: % is scaled to controls: 0 for no effect and ±100 for the full control effect; nearly all actives have a fitted effect of over 55% in size
#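 Step one: seed 2,000 cells per well. Step two: pin-transfer compound or DMSO alongside 5-fluorouridine. Step three: incubate 16 hr, 37 °C, 5% CO2. Step four: add ONE-Glo, wait 30 min, read luminescence.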
# ELG1 genotox – induces genotoxicity in HEK293T cells with luciferase-tagged ELG1; HEK293T ELG1-luciferase reporter, luminescence, 16 h; Potency, µM (highest dose often 46 µM), inactives show at the highest dose activity change, positive = activation, usual class: activators; 1.3% of 330,000 active; AID 504466; also: % of control where 0% means no effect; nearly all actives have a fitted effect of over 60% in size
#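 Cells (2,000/well) expressing the ELG1-luciferase fusion are dosed by pin tool and kept 16 hr at 37 °C, 5% CO2. Signal comes from ONE-Glo luciferase reagent after 30 min at room temperature.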
# NPC1 promoter act – activators of NPC1 promoter. Huh7 NPC1 promoter luciferase reporter, 24 h. Potency, µM (highest dose often 9.22 µM), inactives show top-dose activation, actives largely listed as activators. 2.4% of 320,000 active. AID 485313; also: % of control where 0% means no effect; nearly all actives have a fitted effect of over 60% in size
#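 Huh7 reporter cells (NPC1 promoter driving luciferase) are dosed with compound for 24 h at 37 °C, 5% CO2; luciferase detection reagent is then added and luminescence measured after 10 min at ambient temperature.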
# Rab9 prom act – activators of Rab9 promoter. 2.8% of 320,000 active. Huh7 Rab9 promoter-luciferase reporter, luminescence, 24 h. AID 485297. Potency, µM (top dose mostly 9.22 µM), for inactives: top-dose activation, negative = inhibition, hits mostly activators; also: % of control where 0% means no effect; nearly all actives have a fitted effect of over 60% in size
#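 Cell-based reporter: Huh7 stable for Rab9 promoter-driven luciferase, plated in reduced-serum medium with 10% FBS at 1500 cells/well, compound-treated 24 h at 37 °C, luminescence read after 10 min reagent.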
# FLuc modulator – inhibits or activates purified firefly luciferase, miR-21 counter-screen. P08659. purified FLuc, Km substrates, luminescence inhibition. Potency, µM (highest dose often 57.5 µM), for the others: at the highest dose activity change, negative = inhibition, most hits filed as inhibitors. 6.9% of 360,000 active. AID 588342;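 also: plate controls were vehicle for no effect and reference inhibitor for full effect; nearly all actives have a fitted effect of over 55% in size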
# Target sequence (P08659 whole entry, looked up): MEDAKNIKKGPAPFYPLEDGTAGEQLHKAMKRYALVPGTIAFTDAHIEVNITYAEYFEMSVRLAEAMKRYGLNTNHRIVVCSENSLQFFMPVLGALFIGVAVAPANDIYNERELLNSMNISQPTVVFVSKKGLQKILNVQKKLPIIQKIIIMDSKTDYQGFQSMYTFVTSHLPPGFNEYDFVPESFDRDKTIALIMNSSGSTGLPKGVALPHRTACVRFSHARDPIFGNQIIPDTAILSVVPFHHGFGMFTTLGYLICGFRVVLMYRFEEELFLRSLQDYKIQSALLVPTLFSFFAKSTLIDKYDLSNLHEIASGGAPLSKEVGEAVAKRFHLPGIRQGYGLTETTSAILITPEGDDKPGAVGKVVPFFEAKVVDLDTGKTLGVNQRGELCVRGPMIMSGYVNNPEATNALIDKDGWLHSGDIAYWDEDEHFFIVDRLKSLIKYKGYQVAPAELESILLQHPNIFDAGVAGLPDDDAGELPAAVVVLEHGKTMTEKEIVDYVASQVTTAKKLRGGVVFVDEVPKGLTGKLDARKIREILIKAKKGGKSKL
#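 Purified P. pyralis luciferase, 10 nM final, with Km-level 10 uM D-luciferin and 10 uM ATP in 50 mM Tris acetate pH 7.5, 10 mM Mg acetate, 0.01% Tween-20, 0.05% BSA; 6-point qHTS titration about 60 µM downward; luminescence read.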
# SMN2 splice enh – enhancers of SMN2 splice variant expression. HEK293 SMN2-luciferase splicing reporter, luminescence, 30-36 h. Potency, µM (series often up to 46.1 µM), without a hit: at the highest dose activity change, positive = activation, actives largely listed as activators. 2.8% of 210,000 active; also: % of control where 0% means no effect; nearly all actives have a fitted effect of over 55% in size
#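 HEK293 cells carry an SMN2 […]–luciferase reporter in which exon 7 inclusion puts luciferase in frame. Cells were plated 10-12 h before compound addition, then incubated 30-36 h at 37C. ONE-Glo luminescence was read; sodium butyrate at 4.5 mM final served as control.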
# An asterisk follows results filed as active; ? = inconclusive; · = not tested or not shown; [ ] = remark or other dose. Calls follow the shape of the dose curve; as a rule, active = well fitted curve in the direction sought with a large enough effect; inconclusive = small, poorly fitted or top-dose-only effect, or another doubt; inactive = no such curve, though single readings can be large; an effect the other way counts as inactive or inconclusive. Potency is read from the fitted curve at half-maximal effect.
SMILES,ELG1 repair inh,ELG1 genotox,NPC1 promoter act,Rab9 prom act,FLuc modulator,SMN2 splice enh
O=C(NC1CC1)C(=O)c1c[nH]c2ccccc12,?,6%,18%,18%,-1%,·
COc1ccc(-n2c(SCC(=O)Nc3nnc(C)s3)nc3c([nH]c4ccccc43)c2=O)cc1,·,·,·,·,3%,·
C/C(=N\OC(=O)c1ccc(OC(C)C)cc1)c1ccc(C)c(C)c1,13%,13%,1%,13%,13µM*,-24%
CCC(=O)N1CCc2cc(S(=O)(=O)NC(Cc3ccccc3)C(=O)Nc3ccc(C)cc3)ccc21 (stereo not drawn),·,·,·,·,-4%,-16%
O=C(O)c1cccc(N/N=C/c2cccc3ccccc23)c1,?,?,0.1µM*,?,0.076µM*,·
COc1ccc(C(=O)N2CCC[C@@]3(CCN(Cc4ccc(C#N)cc4)C3)C2)cc1,·,·,·,·,·,-12%
O=C(NCc1ccccn1)Nc1cccc(NC(=O)NCc2ccccn2)c1,?,?,-4%,2%,?,?
Cc1ccc(C(=O)OCc2nc3ccsc3c(=O)[nH]2)o1,?,-1%,13%,10%,3%,·
O=C(Nc1cccc2nsnc12)c1ccc2c(c1)OCO2,?,9%,?,?,17µM*,9%
CSc1ccc(/C=N/Nc2ccc(Cl)c(C(=O)O)c2)cc1,?,?,0.1µM*,?,0.54µM*,1.8µM*
CC(=O)c1cnc2cc(-c3ccc(Cl)cc3)nn2c1C,?,?,4.5µM*,3.5µM*,2.7µM*,·
Cc1[nH]n(-c2ccccc2)c(=O)c1N=Nc1ccc(Cl)cc1,17%,-2%,23%,13%,-19%,·
O=C(NCc1ccccc1Cl)c1ccc(NC(=O)c2nsc3ccccc23)cc1,·,·,·,·,3.8µM*,·
CCn1nnc2cc(C(=O)Nc3cc(OC)cc(OC)c3)ccc21,?,?,13%,24%,17µM*,·
CCOc1ccc(-c2csc(NC(=O)c3cccc(N4C(=O)CCC4=O)c3)n2)cc1,-15%,-2%,-4%,-6%,9.5µM*,·
CCn1c(C(=O)NCc2ccc(C)cc2)cc2sc(Cl)cc21,·,·,·,·,-19%,1%
CCOC(=O)c1c(NC(=S)N2CCCCC2)sc2c1CCN(C(=O)OCC)C2,?,-2%,-6%,-1%,-4%,·
COC(=O)c1ccccc1NC(=O)c1cccc(COc2ccccc2Cl)c1,?,?,?,0.45µM*,17µM*,11µM*
CN(CC(=O)Nc1ccc(F)cc1)C(=O)c1ccc2ccccc2n1,-9%,1%,-3%,-1%,-2%,·
COc1ccc(S(=O)(=O)Nc2ccc3c(c2)C(=O)N([C@@H](C)CO)C[C@H](C)[C@H](CN(C)S(=O)(=O)c2ccc(F)cc2)O3)cc1,21µM*,-1%,·,·,·,·
COc1cccc(/C=C2/C(=O)NN(c3ccccc3)C2=O)c1,26%,-1%,-2%,0%,24µM*,·
CC(C)C(=O)N1CCN(c2ccccc2NC(=S)NC(=O)c2cccs2)CC1,?,-10%,1%,-1%,0%,-3%
COC(=O)N(C)c1nc2ccccc2s1,?,?,13%,28%,24µM*,-7%
CCOc1ccc(-c2noc(-c3cccnc3)n2)cc1OC,?,12%,?,25%,13µM*,-5%
CCCCc1c(C)nn(-c2nnc3c4ccccc4n(C)c3n2)c1C,?,3%,22%,6%,6.7µM*,-5%
CCCn1c(=O)c(C(=O)N/N=C/c2ccccc2F)c(O)c2ccccc21,?,?,?,2.2µM*,-7%,13µM*
Cc1cccc(C(=O)Nc2cccc(C(=O)N/N=C/c3ccc4c(c3)OCO4)c2)c1,26%,9%,29%,27%,1.9µM*,·
